Each structure is given as a SMILES string. Where “and” joins values, the source holds several entries; their conditions need not be identical. Identical values can stand only once. Calls of active or inactive are those of the source. Rule for the calls: active = hit-call score of the fitted dose curve at least 0.9, where 1 is the maximum; inactive = score below 0.9.

Read-out in the experiment: Tissue plasminogen activator (tPA), PLAT (gene 5327)
In words: BSK_BE3C_tPA: BioMAP Diversity Plus: BE3C Assay for Tissue plasminogen activator (tPA) Biomarker Activity (AID 2283041). The following applies: primary human bronchial epithelial cells; actives raise or lower the signal. How it is done: BSK_BE3C is a cell-based, multiplexed-readout assay that uses bronchial epithelial cell, a human lung primary cell, with measurements taken at 24 hours after chemical dosing in a 96-well plate.BSK_BE3C_tPA is an assay component measured in the BSK_BE3C assay. It measures tPA antibody related to regulation of gene expression using ELISA technology.Data from the assay component BSK_BE3C_tPA was analyzed into 1 assay endpoint. This assay endpoint, BSK_BE3C_tPA, was analyzed with bidirectional fitting relative to DMSO as the negative control and baseline of activity. Using a type of binding reporter, gain or loss-of-signal activity can be used to understand changes in the signaling as they relate to the gene PLAT. Furthermore, this assay endpoint can be referred to as a primary readout, because this assay has produced multiple assay endpoints where this one serves a signaling function. To generalize the intended target to other relatable targets, this assay endpoint is annotated to the protease intended target family, where the subfamily is serine protease.
The levels of cell surface (or secreted, indicated by the prefix "s") biomarker endpoints were measured by ELISA. Overt cytotoxicity to cells in confluent adherent cultures (all systems other than the BT system) was assessed by measuring total protein levels using sulforhodamine B (SRB) staining in parallel cultures at the time of biomarker measurements, indicated as SRB endpoints. For proliferation assays for adherent cell types, individual cell types are cultured at sub-confluence and relative cell numbers quantified by SRB staining at time points optimized for each system (48 h: 3C and CASM3C systems; 72 h: BT and HDF3CGF systems; 96 h: SAg system). SRB was performed by staining cells with 0.1% SRB after fixation with 10% TCA and reading wells at 560 nm.Viability and proliferation of PBMC (T cells) was quantified by Alamar Blue reduction for the SAg and BT systems. For PBMC viability (referred to as PBMC Cytotoxicity within the assay endpoint names), cells were plated (75,000/well in a 96-well plate) and then chemical samples added for 1 h before addition of activators, SEB and TSST-1 (20 ng/mL final concentration each). Cells were incubated for 90 h. Then, Alamar Blue (20 uL/well) (Invitrogen, Cat DAL1100) was added for 6 h, and the plates were read with a fluorescence microplate reader at 546/580 nm (excitation/emission). For PBMC proliferation, cells were plated and activated as above but incubated for only 16 h prior to addition of Alamar Blue. Plates were read after 6 h.
For `CN(C)Cc1cc(C(C)(C)C)c(O)c(C(C)(C)C)c1`, the outcome was inactive.
One may read the AC50 as the concentration at which the activity in the assay is half-maximal. For `O=[N+]([O-])c1cc(S(=O)(=O)Nc2ccccc2)ccc1Nc1ccccc1`, the AC50 is 34 µM (active) and 29.7 µM (active).
Regarding `CCC(C)=NO`, the outcome was inactive.
The same measure, in the same setting: the result for `COC(=O)/C=C\C(=O)OC` reads “inactive”.
With `CN(C)CCC(c1ccc(Cl)cc1)c1ccccn1` (configuration not stated), the result was inactive.
Take `CCC[Si](OC(C)=O)(OC(C)=O)OC(C)=O`: the result was inactive.
With `CCCCC(CC)COC(=O)C=Cc1ccc(OC)cc1` (configuration not stated), the result was inactive.
In the case of `OC(C(F)(F)F)(C(F)(F)F)C(O)(C(F)(F)F)C(F)(F)F`, the AC50 was 17 µM (active) and 16 µM (active).
The same measure, in the same setting: for `CN(C)c1ccc(C(c2ccccc2)c2ccc(N(C)C)cc2)cc1` the value was 6.47 µM (active).
As for `COc1ccccc1Oc1c(NS(=O)(=O)c2ccc(C(C)(C)C)cc2)nc(-c2ncccn2)nc1OCCO`, the result was inactive.
With `Cc1c(C(N)=O)cc([N+](=O)[O-])cc1[N+](=O)[O-]`, the outcome was inactive.
Same read-out and setting: the result for `CCCCCCC(O)CCCCCCCCCCC(=O)OC` (configuration not stated) reads “inactive”.
On to `CC(C)CC(=O)CC(C)CC(C)C` (configuration not stated), for which the concentration at half-maximal activity (AC50) was 29.4 µM (active).
Take `CCCCCCCCCCC1CO1` (configuration not stated): the outcome was inactive.
Consider `C1CN(CCOCCN2CCOCC2)CCO1`, for which the result was inactive.
Same read-out and setting: for `COc1cc(CNC(=O)CCCC/C=C/C(C)C)ccc1O` the value was “inactive”; for `O=C(C(=O)c1ccccc1)c1ccccc1`, “inactive”.
Take `CCCCCCCCCC/C=C/C1CC(=O)OC1=O` (configuration not stated): the AC50 was 14.5 µM (active).
With `Sc1nc2ccccc2s1`, the result was inactive.
As to `CC(C)C1OCCN1CCOC(=O)NCCCCCCNC(=O)OCCN1CCOC1C(C)C` (configuration not stated), the result was inactive.
`COc1ccc(C(=O)c2ccccc2O)c(O)c1`: the result was inactive.
On to `CCCCCCCCCCCCCCCCCC[N+](C)(C)C`, for which the concentration at half-maximal activity (AC50) is 1.32 µM (active).
Turning to `Cc1cccnc1`, the result was inactive.
The same measure, in the same setting: for `Cc1cc(-n2nc3ccc(Cl)cc3n2)c(O)c(C(C)(C)C)c1` the value was “inactive”.
With `CC[N+](CC)(CC(=O)Nc1c(C)cccc1C)Cc1ccccc1` (tested in a mixture with another compound), the result was inactive.
With `CC[N+](CC)(CC(=O)Nc1c(C)cccc1C)Cc1ccccc1`, the outcome was inactive.
On the same count and under the same terms, the result for `Oc1cccc2ccccc12` reads “inactive”.

The values are drawn from PubChem BioAssay (EPA / NIEHS).
